Screening results deposited in PubChem by National Center for Advancing Translational Sciences (NCATS).
HCMV inh = qHTS Assay for inhibitors of the human cytomegalovirus (HCMV); HFF cells, HCMV-luciferase reporter, 72 h; hits give low values; activity change, negative = inhibition, % at 57.5 µM; 410,000 compounds, 4.5% hits; AID 1259415, 2018; in the data active = activity change below about -60%; inconclusive = no clear call, values can overlap the other calls; inactive = above about -39%
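Inhibition of viral replication was scored as loss of reporter luminescence in HFFs infected with HCMV-luciferase (MOI 1 PFU/cell) for 72 h; compounds tested at 2 doses, normalized to buffer and Salinomycin controls.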
HCV inh = qHTS Assay for Inhibitors of Hepatitis C Virus (HCV); 340,000 compounds, 3.4% hits; Potency, µM (titrated, usually from 41.8 µM), for the others: at the highest dose activity change, negative = inhibition, actives largely listed as inhibitors; Huh7.5.1 HCVcc-Cre infection, luciferase reporter, 44 h; AID 651820, 2012; active = well fitted inhibition curve with a large enough effect; inconclusive = small, poorly fitted or top-dose-only effect, or another doubt; inactive = no such curve, though single readings can be large or run the other way; also: potency is read from the fitted curve at half-maximal effect
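Cells seeded at 1,000/well and cultured 4 h, then compounds added followed by HCVcc-Cre virus (~0.5 moi). After 44 h further culture, luciferase substrate was added, plates held 15 min at room temperature, and luminescence read for 15 sec.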
Marburg entry inh = qHTS for inhibitors of binding or entry into cells for Marburg Virus; Marburg virus pseudotyped entry inhibition, cell reporter; Potency, µM (titrated, usually from 37.8 µM), inactives show at the highest dose activity change, negative = inhibition, actives largely listed as inhibitors; 300,000 compounds, 1.8% hits; AID 540276, 2011; calls by dose curve; tested in HEK293 cells; also: potency is read from the fitted curve at half-maximal effect
FMDV antiviral = High Throughput Screening for Foot and Mouth Disease Virus Antivirals | FMDV antiviral cell-based qHTS | Potency, µM (doses to about 57.9 µM), for inactives: top-dose activity change, negative = inhibition, hits mostly inhibitors | 410,000 compounds, 1.2% hits; calls by dose curve; tested in HEK293T cells; also: read-out not given here; potency is read from the fitted curve at half-maximal effect; nearly all actives have a fitted effect of over 45% in size
LASV entry inh = qHTS for Inhibitors of binding or entry into cells for Lassa Virus. 300,000 compounds, 1.2% hits. AID 540256, 2011. Lassa virus pseudotype entry inhibition, cell reporter. Potency, µM (titrated, usually from 37.9 µM), for inactives: at the top dose activity change, negative = inhibition, usual class: inhibitors; calls by dose curve; tested in HEK293 cells; also: potency is read from the fitted curve at half-maximal effect; nearly all actives have a fitted effect of over 50% in size
The depositor's hits bear a star; ? = inconclusive; nt = no result shown; [ ] = another dose, or the depositor's remark. Most compounds without a hit are left out; they make up all but 7.9% or so of the library. % is scaled to controls: 0 for no effect and ±100 for the full control effect.

SMILES | HCMV inh | HCV inh | Marburg entry inh | FMDV antiviral | LASV entry inh
Cc1nc([N+](=O)[O-])c(Br)n1CC(=O)c1ccc2ccccc2c1 | 70 | 10µM* | 18µM* | 22µM* | ?
Cc1ccc(NC(=O)COC(=O)Cc2ccsc2)cc1S(=O)(=O)N1CCOCC1 | 1 | 31% | -27% | 4% | 24%
CNc1nc2cnc(Nc3ccc(F)c(Cl)c3)cc2n1-c1cc(OC)c(OC)c(OC)c1 | 76 | nt | nt | nt | nt
O=C(O)c1ccc(Cl)c(S(=O)(=O)Nc2ccccc2N2CCOCC2)c1 | -20 | 7% | 28%[46.1 µM] | -3% | 1%
Cc1ccc2c(=O)cc(C(=O)Nc3ccc(S(=O)(=O)Nc4onc(C)c4C)cc3)oc2c1 | -38 | 18% | 2%[46.1 µM] | 9% | 0%[46.1 µM]
O=C1c2ccccc2CCC12OC2c1ccncc1 (stereo unspecified) | 3 | nt | nt | -5% | nt
COc1ccc(NC(=O)c2nn(C)c(=O)c3ccccc23)cc1S(=O)(=O)Nc1ccccc1Cl | 88 | 13µM* | nt | 86% | nt
CCOC(=O)c1cc(CC)sc1NC(=O)C1CC1 | 14 | 11µM* | 4% | -14% | 4%
Cc1ccc(-c2nn(C)c(=O)c3ccccc23)cc1S(=O)(=O)NCCN(C)C | 30 | 6% | 11µM* | 20% | -21%[46.1 µM]
CN(C)c1ccc(/C=N/NC(=O)c2ccc(Cl)cc2)cc1 | ? | -9% | -14% | nt | -26%
CC(=O)N(C)c1ccc(OCC(O)Cn2c(C)nc3ccccc32)cc1 (stereo unspecified) | -25 | 11µM* | ? | ? | ?
O=C(NCCc1c[nH]c2ccccc12)C(=O)NCC1OCCN1S(=O)(=O)c1cc(F)ccc1F (stereo unspecified) | -3 | -27% | nt | ? | nt
COc1ccc(C(C)=NOC(=O)c2c(-c3ccccc3Cl)noc2C)cc1CN1CCOCC1 | -60* | nt | nt | ? | nt
Cc1c(NC(=O)/C(=C/c2cccs2)c2cccs2)c(=O)n(-c2ccccc2)n1C | -102* | 12% | 9% | -8% | -5%
Cn1nc(C(F)(F)F)c(/C=N/OC(=O)c2ccccc2)c1SCc1ccc(Cl)cc1 | -72* | ? | ? | -9% | 2%
COc1cc(Cl)c(C)cc1N1C(=O)[C@@H]2C[C@H]1CN2Cc1ccccn1 | nt | nt | nt | -11% | nt
O=C(c1coc(=O)c(Br)c1)N1CCCc2ccccc21 | -75* | -27% | 14% | 1% | -14%
COc1ccc(C2CC(c3ccccc3O)=NN2c2ccccc2)cc1 (stereo unspecified) | 17 | -25% | -7%[46.1 µM] | -7% | 5%
COc1ccc(/C=C/C(=O)N2CCN(c3ccccc3)CC2)cc1S(=O)(=O)N1CCOCC1 | ? | 32µM* | -16%[46.1 µM] | 14µM* | ?
O=S(=O)(/N=C(/NS(=O)(=O)c1ccccc1)c1ccccc1)c1ccccc1 | -106* | -3% | -1%[46.1 µM] | 6% | -10%
COc1ccc(S(=O)(=O)N2CCN(Cc3c[nH]c4ccccc34)CC2)cc1 | 66 | 8% | 6%[46.1 µM] | -18% | 11%
Cc1cccc(NC(=O)CSc2nc(C)c(CC(=O)c3ccc(Br)cc3)c(C)c2C#N)c1C | -79* | 0% | ? | 0% | 1%
Cc1cc([N+](=O)[O-])ccc1-c1ccc(C2Nc3ccccc3C(=O)N2O)o1 (stereo unspecified) | -99* | 11µM* | ? | -28% | ?
Cc1ccc(N=C2NC(=O)/C(=C/c3cn(C)c4ccccc34)S2)cc1C | ? | 13µM* | ? | 0% | 0.1µM*
C/C(=N\Nc1ccc(C(=O)O)cc1)c1ccc(-n2ccnc2)cc1 | 32 | 1% | -11%[46.1 µM] | 5% | ?
SMILES | HCMV inh | HCV inh | Marburg entry inh | FMDV antiviral | LASV entry inh
CS(=O)(=O)N1CCc2cc(S(=O)(=O)Nc3ccc4c(c3)OCCO4)ccc21 | -84* | ? | ? | -21% | -19%
CCCS(=O)(=O)c1nc(S(=O)(=O)c2ccc(C)cc2)c(N2CCC(C(N)=O)CC2)s1 | ? | 12% | nt | 20% | nt
CCC(C(=O)OCC(=O)c1c(N)n(CC(C)C)c(=O)n(C)c1=O)c1ccccc1 (stereo unspecified) | ? | ? | -17% | 40µM* | ?
CCOc1ccc(NC(=O)c2cc3cc4cc(OC)ccc4nc3s2)cc1 | -28 | nt | -18%[46.1 µM] | -19% | 23%[46.1 µM]
S=C(Nc1ccccc1)Nc1ccccn1 | 31 | nt | nt | 51% | nt
CCCN1C(=O)S/C(=C\c2ccc(N3CCOCC3)o2)C1=O | 25 | -20% | -27%[46.1 µM] | 4% | 4%
COc1ccc(Cl)cc1-n1c(/C=C/c2cccc3ccccc23)nc2ccccc2c1=O | 4 | nt | nt | -22% | 9%[46.1 µM]
N#Cc1nc(-c2cccs2)oc1N1CCN(c2ccccc2)CC1 | 1 | 2.8µM* | ? | -19% | -1%
COc1ccc(-c2nc(NC(=O)CCNC(=O)c3ccco3)sc2C)cc1 | -21 | ? | nt | ? | nt
COc1cc(C2c3cc4c(cc3C(OC3OC5COC(c6cccs6)OC5C(O)C3O)C3COC(=O)C23)OCO4)cc(OC)c1O (stereo unspecified) | -99* | -31% | nt | -18% | nt
COc1ccc(C(=O)CC(=O)C(=O)Nc2ccc(C)cc2Cl)cc1 | 2 | 10µM* | ? | -17% | ?
CC[n+]1c(/C=C/C=C2/N(C)c3ccccc3C2(C)C)sc2ccccc21 | nt | nt | 0.92µM* | nt | 1.3µM*
CCOc1ncccc1C(=O)OCC(=O)Nc1ccc(C)c(S(=O)(=O)N2CCOCC2)c1 | -4 | 2.8µM* | -5%[46.1 µM] | 19% | 17%[46.1 µM]
CCOC(=O)Cc1c(C)nc2c(C#N)c[nH]n2c1=O | 22 | nt | -3% | -17% | 27%[14.3 µM]
Cc1cc(C)nc(Nc2nc3ccccc3o2)n1 | 68 | -16% | -1%[46.1 µM] | 0% | -20%
COC1C(C)OC(OC2CC(C)(O)Cc3cc4c(c(O)c32)C(=O)c2c(O)cc3c(c2C4=O)OC2OC3(C)C(O)C(N(C)C)C2O)C(OC)C1(C)OC (stereo unspecified) | -98* | 4µM* | ? | -9% | ?
CN(C)CCNC(=O)c1ccc2c(=O)n(Cc3ccc(Cl)cc3)c(=S)[nH]c2c1 | 12 | ? | ? | -10% | ?
CN(Cc1ccccc1)S(=O)(=O)c1ccc2[nH]cc(C(=O)NCC3CCCO3)c(=O)c2c1 (stereo unspecified) | -107* | nt | 1% | ? | -19%[14.3 µM]
COc1cc(CNC(=O)C2CC(O)CN2C(=O)Nc2ccccc2)cc(OC)c1OC (stereo unspecified) | -5 | nt | nt | -21% | nt
CN(CCC#N)c1ccc(/C=C(\C#N)c2ccccn2)cc1 | -18 | ? | 8.2µM* | -74% | 2.2µM*
Cc1ccc(NC(=O)CSc2nc3ccc(NC(=O)c4ccco4)cc3s2)c(C)c1 | -24 | nt | ? | -25% | -24%[46.1 µM]
COC(=O)c1ccccc1S(=O)(=O)N1CCC(C(=O)NCc2ccco2)CC1 | 7 | 5% | nt | -16% | nt
COc1ccc(CCC(=O)N2c3ccccc3N=C(c3ccc4c(c3)OCO4)C2C(=O)NCc2ccccc2)cc1 (stereo unspecified) | 0 | nt | nt | 23% | nt
